PubChem BioAssay AID430 (Sanford-Burnham Center for Chemical Genomics, 2006)
About 1,100 (1.7%) of roughly 63,000 compounds were called active. The list comes from a sample in which actives are over-represented; it also holds similar structures and randomly drawn compounds. Results with a measured potency or affinity are listed apart. A number with no mark means an inactive call. Rule as the data show it: active = cytotoxicity above about 50%; inactive = the rest.

Experiment: HPDE-C7 pancreatic duct cell viability loss – fluorescence, HTS (AID 430);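 also: cells exposed to compound for 48 hours before viability readout; 0% = vehicle and 100% = reference cytotoxic drug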
Conditions: HPDE-C7 pancreatic duct cells viability, at 10 µM, active compounds read high

Row | SMILES | cytotoxicity
1 | Cn1c(NCCCN2CCOCC2)nc2c1c(=O)n(Cc1ccc(Cl)c(Cl)c1)c(=O)n2C | 44%
2 | OCc1cn(-c2ccccc2)nc1-c1ccc2c(c1)OCCO2 | -21.5%
3 | C=CCOc1ccc(/C(O)=C2/C(=O)C(=O)N(CCN3CCOCC3)C2c2ccc(C)cc2)cc1 (configuration not stated) | -1.1%
4 | O=C(Nc1ccc2oc(=O)ccc2c1)c1cccnc1 | 3%
5 | COc1ccc(-c2cc(-c3cc(F)ccc3O)[nH]n2)cc1OC | 8.9%
6 | CC(C)CCNC(=O)CN(CCN1CCOCC1)C(=O)Cn1nnc(-c2ccc(F)cc2)n1 | 4.5%
7 | OCC(CO)(CO)N=Cc1c(O)ccc2ccccc12 | 58.9% (active)
8 | COc1cccc(CN(Cc2cccnc2)S(=O)(=O)c2ccc(-n3cnnn3)c(C)c2)c1OC | -18%
9 | Cc1ccc2c(c1)N(CCCC(=O)NCC1COc3ccccc3O1)C(=O)CO2 (configuration not stated) | -5.2%
10 | CN1CCN(CCCNC(=O)c2cc3c(-c4ccc(Cl)cc4)nn(C)c3s2)CC1 | 13.3%
11 | O=C(CSc1ncnc2c1oc1ccccc12)Nc1cccc(C(F)(F)F)c1 | 2.9%
12 | O=C(O)c1ccc(N2CCCCC2)cc1 | -6.8%
13 | Cc1cccc(CN2CCN(c3ccccn3)CC2)c1 | -18.2%
14 | CC(=O)c1cccc(NC2c3ccccc3C(=O)N2Cc2ccc3c(c2)OCO3)c1 (configuration not stated) | 11.4%
15 | CC(=O)Nc1ccc(S(=O)(=O)NCC2CCC(C(=O)N3CCCCCC3)CC2)cc1 (configuration not stated) | -6.2%
16 | c1ccc(CCn2nnnc2C(c2cccs2)N2CCOCC2)cc1 (configuration not stated) | 3.6%
17 | Cc1nc2sc(C(c3cccs3)N3CCC(C(N)=O)CC3)c(O)n2n1 (configuration not stated) | -20.4%
18 | Cc1ccc(-n2c(SCC(N)=O)nnc2-c2cccnc2)c(C)c1 | -1.8%
19 | N=c1cc(C2(O)CCCCC2)n2c(nc3ccccc32)s1 | 51.1% (active)
20 | CN1/C(=C/C(=O)c2nc(S(C)(=O)=O)ncc2Cl)C(C)(C)c2ccccc21 | 110% (active)
21 | O=C(NC1CCCC1)c1sc(=S)n2c1[nH]c(=O)c1ccccc12 | 79.4% (active)
22 | COc1cc(/C=N/n2nnnc2N)ccc1O | 3.8%
23 | Cc1cc(N2CCN(C/C=C/c3ccccc3)CC2)n2ncnc2n1 | -6.5%
24 | C1CCN(c2nc(N3CCCC3)nc(N3CCNCC3)n2)C1 | 2.6%
25 | c1ccc2c(c1)[nH]c1c(N3CCC4(CC3)OCCO4)ncnc12 | -10.6%
26 | O=C(OC1CCOC1=O)c1ccc(S(=O)(=O)N2CCCCCC2)cc1 (configuration not stated) | -10.6%
27 | O=C(c1ccc(S(=O)(=O)N2CCOCC2)cc1)N1CCc2ccccc2C1 | -7.6%
